# About 17,000 (5.5%) of roughly 310,000 compounds were called active. Roughly 11% stayed inconclusive and do not appear here. This is one part of a sample in which actives are shown more often than they occur. Values without a mark were called inactive. Calls come from the whole dose curve; as a rule, active = well fitted inhibition curve with a large enough effect; inconclusive = small, poorly fitted or top-dose-only effect, or effect the other way; inactive = no such curve, though single readings can be large or run the other way.
# Target: Nuclear receptor ROR-gamma (Mus musculus) (UniProt P51450)
# Sequence (P51450 whole entry, looked up): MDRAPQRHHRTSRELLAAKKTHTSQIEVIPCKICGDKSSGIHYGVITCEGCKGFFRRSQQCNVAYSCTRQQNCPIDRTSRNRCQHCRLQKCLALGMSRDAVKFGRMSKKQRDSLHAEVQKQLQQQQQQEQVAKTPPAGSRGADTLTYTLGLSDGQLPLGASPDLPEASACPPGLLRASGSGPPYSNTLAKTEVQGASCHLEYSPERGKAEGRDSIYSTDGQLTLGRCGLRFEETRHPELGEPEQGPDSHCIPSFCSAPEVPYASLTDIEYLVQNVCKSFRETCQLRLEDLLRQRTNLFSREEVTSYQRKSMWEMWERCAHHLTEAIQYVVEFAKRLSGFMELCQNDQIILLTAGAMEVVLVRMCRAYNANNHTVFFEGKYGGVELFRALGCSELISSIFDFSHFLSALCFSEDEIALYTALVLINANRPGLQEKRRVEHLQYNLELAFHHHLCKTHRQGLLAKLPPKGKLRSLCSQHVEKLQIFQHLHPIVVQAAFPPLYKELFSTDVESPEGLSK
# Assay: qHTS for inhibitors of ROR gamma transcriptional activity; note: nearly all actives have a fitted effect of over 60% in size
# Conditions: Drosophila S2 Gal4-RORgamma UAS-luciferase reporter, 20 h; series mostly up to 53.6 µM; activity change, negative = inhibition: at the top concentration
# Source text: NIH Molecular Libraries Probe Production Network [MLPCN] NIH Chemical Genomics Center [NCGC] MLPCN Grant: R03 DA026211-01 Assay Provider: Dan Littman, New York University Assay Overview: The retinoic acid-related orphan receptor (ROR) gamma is a transcription factor that has a central role in the differentiation of Th17 cells, a subset of T helper cells that secrete the inflammatory cytokines IL-17, IL-17F, and IL-22. Th17 cells have been implicated in graft versus host disease, autoimmune disease and asthma. ROR gamma is induced in naive T helper cells in the presence of TGF-beta combined with IL-6, IL-21, or IL-23, and thereafter directs the expression of the Th17 lineage cytokines. To study the mechanism of action of ROR gamma, an insect cell-based assay was screened. This Drosophila Schneider cell line was stably transfected with two vectors: a gene expressing a fusion of the Gal4 DNA binding domain and ROR gamma transactivation domain under the control of the metallothionine promoter and a Photinus luciferase reporter regulated by the Gal4 binding site enhancer, UAS. […] Small molecule inhibitors of ROR gamma activity are detected by a decrease in luciferase reporter activity.
# Assay Protocol Summary: For screening, 600 cells in 4 uL/well were dispensed into white solid 1536-well plates (Grenier) using a solenoid-based dispenser. Following transfer of 23 nL compound or DMSO vehicle by a pin tool, the plates were incubated 1 hr at ambient temperature, and 1 uL/well copper sulfate (700 uM final concentration) was added. The plates were centrifuged 15 s at 1000 RPM and incubated 20 hr at ambient temperature. After addition of 1.5 uL Photinus luciferase detection reagent, the plates were incubated 10 min at ambient temperature and then read by an ViewLux (Perkin Elmer) to detect luminescence. Keywords: NIH Roadmap, MLPCN, MLI, MLSMR, qHTS, NCGC, qHTS, nuclear hormone receptor, retinoic acid-related orphan receptor, ROR gamma
# % is set by controls: 0 for no effect and ±100 for the full control effect; potency is the fitted concentration of half-maximal effect.
Compound,"activity change, negative = inhibition [%]",Potency
Cc1cc(C(=O)NC2CCCc3c2cnn3-c2cccc(C)c2C)c(C)o1 (stereo not given),-111,–
Cc1ccc(-c2csc(NC(=O)Cc3cccs3)n2)cc1C,5.64,–
COc1cc2cc(CN(CCN3CCCC3)C(=O)Nc3ccccc3Cl)c(=O)[nH]c2cc1OC,-28.4,–
Cc1ccc(OCC(=O)NNC(=S)NCc2ccccc2)cc1,–,1.26 µM (active)
COc1ccc(C(C(=O)NC2CCCCC2)N(C(=O)c2snc(C(N)=O)c2N)c2ccccc2OC)cc1 (stereo not given),44.1,–
COc1cc(OC)c(C(=O)NC2CCCCCC2)cc1OC,3.98,–
COc1cccc(NC(=O)c2nn(-c3ccc(OC)cc3OC)c(=O)c3ccccc23)c1,-10.3,–
CC(=O)c1ccc(N2CCN(CC(O)c3ccccc3)CC2)cc1 (stereo not given),-14.4,–
O=C(Nc1cnccn1)c1cccnc1,13.5,–
O=C(Nc1ccccc1C(=O)Nc1ccncc1)c1ccc([N+](=O)[O-])cc1,25.4,–
Cc1cc(O)cc(O)c1C(=O)Cc1cnn(-c2ccccc2)c1,–,0.199 µM (active)
CC(c1ccco1)N(C(=O)Nc1ccccc1)C1CCCCC1 (stereo not given),1.37,–
COc1ccc(CNC2CCCCC2)cc1,-10.4,–
CCOc1ccc(NC(=O)C(C)N2C(=O)c3ccccc3C2=O)cc1 (stereo not given),-2.48,–
COc1ccc(/C=N/NC(=O)Cn2cc(C(F)(F)F)ccc2=O)cc1,-22.5,–
Cc1c(C)c(C)c2[nH]c(=S)[nH]c2c1C,–,2.82 µM (active)
CN(C)CCCn1c(SCc2ccc(Cl)cc2)nnc1-c1ccncc1,9.2,–
CCCCNC(=O)N(O)C1N(/N=C/c2ccccc2O)C(=S)SC1(C)C (stereo not given),–,11.2 µM (active)
CC1CC(=S)Nc2ccccc2N1Cc1ccccc1 (stereo not given),–,1.41 µM (active)
CCn1ccnc1CNC(=O)CC1C(=O)NCCN1CCCc1ccccc1 (stereo not given),-26.2,–
COC(=O)[C@]1(S(=O)(=O)c2ccccc2)C[C@@H]2ON=C(c3ccc(OC)cc3)[C@@H]2C1,2.22,–
O=C(c1ccco1)N1CCN(C(=O)c2cc(-c3ccccc3F)no2)CC1,28.9,–
COCCN(CC(=O)Nc1ccccc1C)S(=O)(=O)c1ccc(S(=O)(=O)N2CCCC2)cc1,-8.45,–
COc1ccc(C(=O)NC2CC2)cc1OC1CCN(Cc2ccc(SC)cc2)CC1,-0.679,–
O=c1c([N+](=O)[O-])cc(C(F)(F)F)cn1Cc1cccc(Cl)c1,26.4,–

Compound,"activity change, negative = inhibition [%]",Potency
Nc1nonc1-n1nnc(C(=O)N/N=C/c2c[nH]c3ccccc23)c1-c1ccccc1,3.13,–
CC(=O)N(CCCN(C)C)c1nc2ccc(C)cc2s1,1.73,–
O=C(COC(=O)c1ccc(N2CCCC2=O)cc1)c1ccc(OC(F)F)cc1,44.5,–
Cc1ccccc1N1CCN(CC(=O)NCc2ccc(Cl)cc2)CC1,27.3,–
CNC(=S)N1N=C(c2ccccc2)CC1c1ccc(Br)cc1 (stereo not given),–,11.2 µM (active)
Cc1ccc(C)c(S(=O)(=O)N2CCCOC2CNC(=O)C(=O)NC2CCCCC2)c1 (stereo not given),-12.7,–
COc1ccc(CC(=O)N/N=C/c2cc([N+](=O)[O-])cc(Br)c2O)cc1,–,0.794 µM (active)
COc1ccc(C(=O)Nc2ccc(C(=O)NCC3CCCO3)cc2)c(OC)c1OC (stereo not given),-19.2,–
CCn1c(CNS(=O)(=O)c2ccc(Cl)cc2)n[nH]c1=S,-10.8,–
COc1ccc(C(=O)NC(C)c2nccs2)cc1OC1CCN(C(C)C)CC1 (stereo not given),3.59,–
C=CCOc1ccc(/C=N/n2cncn2)cc1OC,-5.94,–
O=C(CSCc1c(Cl)cccc1Cl)NN1C(=O)c2ccccc2C1=O,-1.68,–
CCCOc1ccc(Cc2c(O)nc(SC)[nH]c2=O)cc1C,30.8,–
CCN(CC)S(=O)(=O)c1ccc(-c2cn3ccc(C)cc3n2)cc1,9.04,–
Cc1ccc(OCC(=O)NC(C)c2ccccc2)c([N+](=O)[O-])n1 (stereo not given),-4.48,–
COc1ccc(C)cc1N(CC(=O)NC(C)c1ccccc1)S(C)(=O)=O (stereo not given),16.1,–
O=C(CCn1ccc([N+](=O)[O-])n1)Nc1nccs1,12.8,–
COC(=O)Cn1c(O)c(N=NC(=O)OC)c2ccccc21,7.4,–
CC(C)=CCCC(C)CN1CCC(n2nccc2NC(=O)c2ccccc2)CC1 (stereo not given),-1.04,–
Cc1cccc(C(=O)Nc2ccccc2C(=O)NCc2cccnc2)c1,-0.355,–
O=C(/C=C/c1ccccc1)Nc1nnc(SCC(=O)c2ccc3ccccc3c2)s1,-1.4,–
O=C(Cc1ccc(Br)cc1)NCCN1CCOCC1,0.0908,–
S=C(NNC(=S)NC1CC2C=CC1C2)NC1CC2C=CC1C2 (stereo not given),-1.63,–
CNS(=O)(=O)c1cccc(C(=O)NC2CCCc3ccccc32)c1 (stereo not given),-15.4,–
CCC(=O)Nc1ccc(-c2ccc(N3CCCCC3)nn2)cc1,–,4.47 µM (active)

Compound,"activity change, negative = inhibition [%]",Potency
CCS(=O)(=O)NCCc1ccc(OC)c(OC)c1,–,11.2 µM (active)
Nc1cc(N)nc(SCc2ccc(Cl)cc2)n1,31.9,–
OC(c1ccc(Cl)cc1)C(CN1CCOCC1)c1ccccc1 (stereo not given),3.28,–
CC(=O)Oc1ccc(-c2cccc(C(=O)N3CCCCC3)c2)cc1,25.1,–
O=C(NC1CCCC1)C(c1ccc(Cl)cc1)N(C(=O)c1csnn1)C1CC1 (stereo not given),0.541,–
CCCn1nc(NC(=O)C(C)C)c2cc3cc(OC)ccc3nc21,5.01,–
O=C(O)COc1ccc(-c2nccc(-c3cccs3)n2)cc1,–,5.62 µM (active)
COCCOC(=O)C1=C(C)N=c2s/c(=C\c3cccs3)c(=O)n2C1c1cccs1 (stereo not given),17.2,–
COc1cccc(OC)c1C(=O)NC(=S)Nc1ccc(N2CCOCC2)c(Cl)c1,–,8.91 µM (active)
CC(NS(=O)(=O)c1ccccc1)c1n[nH]c(=S)n1-c1ccccc1 (stereo not given),-25.6,–
CC1CCCC(C)N1CCCNC(=O)c1cc2c(=O)n(C)c3ccccc3c2n1C (stereo not given),2.79,–
CCOC(=O)COn1c(=O)c(-c2ccc(OCC)cc2)[n+]([O-])c2ccccc21,4.06,–
CCSc1nnc(-c2cc3c(s2)-c2ccccc2CC3)o1,–,1 µM (active)
CN(Cc1ccccc1)C(=O)c1cccc(C(=O)N(C)Cc2ccccc2)c1,-14.3,–
Brc1ccc(Nc2c3c(nc4ncnn24)CCC3)cc1,–,12.6 µM (active)
Cc1cccc(-c2noc(CCC(=O)NC3CCCC3)n2)c1,7.56,–
CCOC(=O)c1cnc(-c2ccccc2)nc1Oc1ccc(C)cc1,-0.933,–
CCn1c(=O)n(CC)c2cc(N3CCCC3)c(NC(=O)c3ccccc3Br)cc21,2.25,–
COc1cc(Cl)c(C)cc1NC(=O)CN1CCCCCC1,3.84,–
CCOc1ccc(NC(=O)c2ccc(NC(=O)C3CCCO3)cc2)cc1 (stereo not given),-12.3,–
COC(=O)C1(O)CC(C(C)C)=NN1C(=O)c1ccc(Cl)cc1 (stereo not given),–,10 µM (active)
Cc1ccc(S(=O)(=O)N2CCOCC2)cc1C(=O)NC(=S)N(Cc1ccccc1)C(C)C,–,1.26 µM (active)
N/C(=N\OC(=O)Nc1ccc(Cl)c(Cl)c1)c1ncc(C(F)(F)F)cc1Cl,7.87,–
COc1ccc(C(=O)COC(=O)CNC(=O)c2cccs2)cc1Br,-7.43,–
Cc1ccc2c(c1)N(CC(=O)N1CCCC(C)C1)C(=O)CO2 (stereo not given),-14.2,–

# Source: PubChem BioAssay AID2551 (National Center for Advancing Translational Sciences (NCATS), 2010)
